These results are taken from PMC11062922 (Nature Chemical Biology, 2023).

Parameters in all cases: species or system human, MV4-11 + K-562 + COLO205 + SK-N-BE2 + OVCAR-8
One assay concerns NCL. The settings on record: read-out: apparent Kd; compound concentrations: 100 nM and 1000 nM (sheet 'Samples'), CATDS: 1.71627638164802E-2; n = 1.
The subject of a further assay is PRKCZ. The following applies: read-out: apparent Kd; compound concentrations: 100 nM and 1000 nM (sheet 'Samples'), CATDS: 1.7514325716089001E-2; n = 1.
The subject of another assay is RAF1. The settings on record: read-out: apparent Kd; compound concentrations: 100 nM and 1000 nM (sheet 'Samples'), CATDS: 0.155550656381887; n = 1.
Another assay relates to CSNK1G3. The following applies: read-out: apparent Kd; compound concentrations:100 nM and 1000 nM (sheet 'Samples'); n = 1.
The next assay concerns DCK. The settings on record: read-out: apparent Kd, n = 1.
The subject of another assay is TUBB6. The following applies: read-out: apparent Kd, n = 1.
A further assay has as its system CAMK4. The settings on record: read-out: apparent Kd, n = 1.
The subject of the next assay is IRAK1. The settings on record: read-out: apparent Kd, n = 1.
The test system of another assay is CIT. The following applies: read-out: apparent Kd; compound concentrations:100 nM and 1000 nM (sheet 'Samples'); n = 1.
A further assay concerns ARAF. The following applies: read-out: apparent Kd, compound concentrations: 100 nM and 1000 nM (sheet 'Samples'), n = 1.
In the next assay the test system is DHCR24. The settings on record: read-out: apparent Kd, n = 1.
The next assay concerns CDK10. The following applies: read-out: apparent Kd, n = 1.
The test system of the next assay is CDK12. The following applies: read-out: apparent Kd; compound concentrations:100 nM and 1000 nM (sheet 'Samples'); n = 1.
The next assay has as its system CDK13. The settings on record: read-out: apparent Kd, n = 1.
The subject of the next assay is PKM. The settings on record: read-out: apparent Kd, compound concentrations: 100 nM and 1000 nM (sheet 'Samples'), n = 1.
A further assay concerns PRKCI. The settings on record: read-out: apparent Kd, n = 1.
The next assay has as its system SLC25A6;SLC25A4. The settings on record: read-out: apparent Kd, n = 1.
A further assay deals with PSMC3. The following applies: read-out: apparent Kd, n = 1.
Another assay relates to EPHA7. The following applies: read-out: apparent Kd; compound concentrations:100 nM and 1000 nM (sheet 'Samples'); n = 1.
For another assay, the system named is CAMK2D. The following applies: read-out: apparent Kd, n = 1.
The mark [1] stands for this setting: compound concentrations:100 nM and 1000 nM (sheet 'Samples').

Read-outs that look alike come from different tables or passages of the source.

Consider `Cl.Cl.Cl.c1ccc(Oc2ccc(Nc3ccnc4cc(-c5ccc(CN6CCNCC6)o5)ccc34)cc2)nc1.c1ccc(Oc2ccc(Nc3ccnc4cc(-c5ccc(CN6CCNCC6)o5)ccc34)cc2)nc1` [GW567142A], for which the potency estimated from few doses with NCL is 1970 nM; with PRKCZ, 1820 nM.

For `CCc1nc(-c2cccc(N(C)S(=O)(=O)c3ccccc3)c2)c(-c2ccnc(Nc3ccc(N4CCN(C(C)=O)CC4)nc3)n2)s1` [GSK1645895A], in the assay on RAF1, the potency estimated from few doses was 1420 nM.

Consider `Nc1nc(N)c2nc(-c3ccccc3)[nH]c2n1` [SKF-12778], for which the results for the potency estimated from few doses with CSNK1G3, with DCK (setting [1]) and with TUBB6 (setting [1]) were 1180 nM, 1720 nM and 1770 nM, respectively.

`Fc1ccc(-c2c(-c3ccncc3)[nH]c3nccnc23)cc1` [RO1155697-000]: the potency estimated from few doses with CAMK4 (setting [1]) was 1550 nM.

In the case of `CNC(=O)c1ccccc1Nc1nc(Nc2cccc(CS(C)(=O)=O)c2)ncc1C.O=CO` [GSK1520489A], the potency estimated from few doses in the assay with IRAK1 (compound concentrations: 100 nM and 1000 nM (sheet 'Samples'), CATDS: 1.0270392688251299E-2) is 1150 nM.

With `CNc1nccc(-c2c(-c3ccc(F)cc3)ncn2C2CCN(C)CC2)n1` [SB-222903], the potency estimated from few doses with CIT was 670 nM.

As for `CC(=O)N1CCN(c2ccc(Nc3nccc(-c4sc(C(C)C)nc4-c4cccc(NS(=O)(=O)c5ccccc5)c4)n3)cn2)CC1` [GSK1645872A], in the assay with ARAF (CATDS: 2.3399978491415799E-2), the potency estimated from few doses is 1560 nM.

Take `CC(=O)c1c(-c2ccncc2)[nH]c(-c2ccncc2)c1C` [GW493036X]: the values for the potency estimated from few doses in the assay with CIT, with CSNK1G3 and with DHCR24 (setting [1]) were 173 nM, 842 nM and 1240 nM, respectively.

Regarding `N#Cc1cccc(Nc2nccc(-c3cnn4ncccc34)n2)c1` [GW778894X], the potency estimated from few doses in the assay on CDK10 (setting [1]) was 405 nM; in the assay on CDK12, 541 nM; with CDK13 (setting [1]), 1160 nM; in the assay with IRAK1 (setting [1]) it was 896 nM.

Consider `CN1CCN(Cc2ccc(-c3ccc4c(Nc5ccc(Oc6ccccn6)cc5)ccnc4c3)o2)CC1` [GW567140X], for which the potency estimated from few doses in the assay on CAMK4 (compound concentrations: 100 nM and 1000 nM (sheet 'Samples'), CATDS: 3.2094924147275203E-2) was 2000 nM; in the assay on PKM (CATDS: 3.4326075880393901E-2), 1520 nM.

Regarding `O=S(=O)(CCOCc1ccc(-c2ccc3ncnc(Nc4ccc(OCc5cccc(F)c5)c(Cl)c4)c3c2)o1)c1ccccc1` [GW615311X], the potency estimated from few doses is 2110 nM with DCK (compound concentrations: 100 nM and 1000 nM (sheet 'Samples'), CATDS: 2.31641141582303E-2); 2160 nM in the assay with PRKCI (compound concentrations: 100 nM and 1000 nM (sheet 'Samples'), CATDS: 2.29472037028754E-2); 1500 nM in the assay with TUBB6 (compound concentrations: 100 nM and 1000 nM (sheet 'Samples'), CATDS: 2.6696132806602001E-2).

`O=S(=O)(c1ccc(-c2ccnc3[nH]ccc23)cc1)N1CCCC1` [GSK846226A]: in the assay with SLC25A6;SLC25A4 (setting [1]), the potency estimated from few doses was 2020 nM.

Turning to `CN1CCN(Cc2ccc(NC(=O)Nc3ccc(N(C)c4ccnc(Nc5ccc(CS(C)(=O)=O)cc5)n4)cc3)cc2)CC1.Cl` [GW827654A], in the assay with CDK10 (compound concentrations: 100 nM and 1000 nM (sheet 'Samples'), CATDS: 3.5844771224848297E-2), the potency estimated from few doses was 1570 nM.

As to `CC(C)c1nc(-c2cccc(NS(=O)(=O)c3c(F)cccc3F)c2F)c(-c2ccnc(Nc3ccc(N4CCOCC4)nc3)n2)s1` [GSK2008607A], the potency estimated from few doses with ARAF (CATDS: 1.81049419419274E-2) is 2030 nM.

Consider `COc1ccc(-c2nn3ncccc3c2-c2ccnc(Nc3ccc4c(c3)OCCO4)n2)cc1` [GW827106X], for which the potency estimated from few doses in the assay with CDK13 (compound concentrations: 100 nM and 1000 nM (sheet 'Samples'), CATDS: 4.6663696277222499E-2) is 1770 nM.

As to `COc1cc(F)c(F)c(F)c1C(=O)c1cnc(NC2CCN(S(C)(=O)=O)CC2)nc1N` [RO4600703-000], the potency estimated from few doses in the assay on CDK12 was 2300 nM.

Regarding `CCCCCNC(=O)[C@@H]1CCCN2C(=O)CC[C@H](NC(=O)[C@H](Cc3ccc(OP(=O)(O)O)cc3)NC(C)=O)C(=O)N12` [RO0324694-000], the potency estimated from few doses with PSMC3 (setting [1]) is 1910 nM.

For `NC(=O)c1cccnc1COc1cc(-c2ccc(N3CCOCC3)nc2)cc2ncccc12` [BI01125081], the potency estimated from few doses with EPHA7 was 1500 nM.

Take `COc1ccc(Nc2nccc(N3CCC(NC(=O)Nc4cccc(OC)c4)C3)n2)cc1` (stereo not shown) [GSK1379742A]: the potency estimated from few doses with DHCR24 (compound concentrations: 100 nM and 1000 nM (sheet 'Samples'), CATDS: 0.157459675408709) is 1060 nM.

For `Cl.Oc1ccc2ncnc(Nc3ccc(OCc4ccccc4)cc3)c2c1` [GI262866A], the potency estimated from few doses with CAMK2D (setting [1]) was 388 nM.

Regarding `COc1cccc(C2=C(c3cn(C)c4c(C)cccc34)C(=O)NC2=O)c1` [RO3301012-000], in the assay on SLC25A6;SLC25A4 (compound concentrations: 100 nM and 1000 nM (sheet 'Samples'), CATDS: 9.9606855520270293E-2), the potency estimated from few doses was 1850 nM.

Turning to `Fc1cccc(COc2ccc(Nc3ncncc3C#Cc3ccccc3)cc2Cl)c1` [GW651576X], in the assay on PSMC3 (compound concentrations: 100 nM and 1000 nM (sheet 'Samples'), CATDS: 4.80880541633023E-2), the potency estimated from few doses is 1950 nM.

With `Nc1c(C(=O)c2ccccc2)cnn1-c1ccc(F)cc1` [RO1151246-000], in the assay with PRKCI (setting [1]), the potency estimated from few doses is 2030 nM.

Take `Cn1cc(C2=C(c3ccccc3[N+](=O)[O-])C(=O)NC2=O)c2ccccc21` [RO0317753-000]: in the assay on CAMK2D (compound concentrations: 100 nM and 1000 nM (sheet 'Samples'), CATDS: 9.7402766920506798E-2), the potency estimated from few doses was 597 nM.

With `Cc1ccc(-n2nc(C(C)(C)C)cc2NC(=O)Nc2ccc(OCCN3CCOCC3)cc2)cc1` [BIRB0876BS], the potency estimated from few doses with EPHA7 was 1830 nM.

Regarding `Cc1[nH]nc2c1N=C(c1ccccc1Cl)c1cc([N+](=O)[O-])ccc1N2` [RO0274406-000], the potency estimated from few doses with PKM (CATDS: 7.8896221929170104E-2) was 922 nM.
